In PubChem BioAssay AID1159580 (chemical genetic matrix, 2015):
“And” between values parts separate entries of the source, which are not always exact repeats. Equal entries are not always repeated. About 2,000 (36%) of roughly 5,500 compounds were called active. Not shown: some 18% with an inconclusive outcome. Rule as the data show it: active = normalized growth mostly below about 0.91 (no sharp cut-off); inconclusive = no clear call, values can overlap the other calls; inactive = mostly above about 0.92. The list shows a part of the results.

Experiment: chemical genetic growth profiling, strain panel (AID 1159580);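 also: tested at 20 µM; growth read once vehicle control cultures reached saturation at 30 °C; 1 = growth at the plate median or of vehicle wells; lower values mean less growth of the strain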
Conditions: S. cerevisiae deletion strains, growth OD

Measured: normalized growth

CCOC(=O)C(C)(C)Oc1ccc(Cl)cc1
inactive: locus YAL013W, strain DEP1, active compounds read low 1.01 and 0.989 | locus YAL021C, strain ccr4, active compounds read low 0.996 | locus YAL026C, strain drs2, active compounds read low 0.989 | locus YAL030W, strain snc1, active compounds read low 0.976 | locus YAL040C, strain CLN3, active compounds read low 0.985 | locus YBL061C, strain skt5, active compounds read low 0.978 | locus YBR009C, strain hhf1, active compounds read low 0.982 | locus YBR021W, strain FUR4, active compounds read low 0.988 | locus YBR023C, strain chs3, active compounds read low 0.985 | locus YBR171W, strain sec66, active compounds read low 0.973 | locus YBR229C, strain ROT2, active compounds read low 1.01 | locus YBR231C, strain swc5, active compounds read low 0.977 | locus YBR279W, strain paf1, active compounds read low 0.986 | locus YCL011C, strain gbp2, active compounds read low 0.991 | locus YCL016C, strain dcc1, active compounds read low 0.986 | locus YCL029C, strain bik1, active compounds read low 1 | locus YCL061C, strain MRC1, active compounds read low 0.98 | locus YCL069W, strain vba3, active compounds read low 0.981 | locus YCR088W, strain abp1, active compounds read low 0.984 | locus YDL005C, strain med2, active compounds read low 0.972 | locus YDL035C, strain GPR1, active compounds read low 1.01 | locus YDL040C, strain nat1, active compounds read low 0.979 | locus YDL074C, strain BRE1, active compounds read low 1.02 | locus YDL101C, strain DUN1, active compounds read low 0.999 | locus YDL134C, strain PPH21, active compounds read low 0.999 | locus YDL185W, strain tfp1, active compounds read low 1.01 | locus YDL192W, strain arf1, active compounds read low 1.01 | locus YDR001C, strain nth1, active compounds read low 0.983 | locus YDR069C, strain doa4, active compounds read low 0.984 | locus YDR101C, strain arx1, active compounds read low 0.99 | locus YDR137W, strain rgp1, active compounds read low 0.964 | locus YDR150W, strain NUM1, active compounds read low 1 | locus YDR159W, strain sac3, active compounds read low 0.945 | locus YDR162C, strain NBP2, active compounds read low 1.01 | locus YDR195W, strain ref2 0.954 | locus YDR297W, strain sur2, active compounds read low 0.982 | locus YDR318W, strain mcm21, active compounds read low 1 | locus YDR334W, strain swr1, active compounds read low 0.987 | locus YDR335W, strain msn5, active compounds read low 0.986 | locus YDR388W, active compounds read low 0.995 | locus YDR392W, strain spt3, active compounds read low 0.87 | locus YDR502C, strain sam2, active compounds read low 0.996 | locus YEL003W, strain gim4, active compounds read low 0.992 | locus YEL037C, strain rad23, active compounds read low 1.02 | locus YEL061C, strain CIN8 (second series), active compounds read low 0.981 | locus YEL061C, strain CIN8, active compounds read low 1.01 | locus YER002W, strain NOP16, active compounds read low 0.998 | locus YER015W, strain faa2, active compounds read low 0.971 | locus YER016W, strain bim1, active compounds read low 0.984 | locus YER110C, active compounds read low 0.992 | locus YER111C, strain swi4, active compounds read low 0.985 | locus YER155C, strain BEM2 (second series), active compounds read low 0.922 | locus YER155C, strain BEM2, active compounds read low 1 | locus YER167W, strain BCK2, active compounds read low 0.998 | locus YFR010W, strain ubp6, active compounds read low 1.01 | locus YGL078C, strain dbp3, active compounds read low 1.01 | locus YGL086W, strain mad1, active compounds read low 1 | locus YGL167C, strain pmr1, active compounds read low 0.975 | locus YGL173C, strain kem1, active compounds read low 0.984 | locus YGL227W, strain vid30, active compounds read low 0.975 | locus YGL240W, strain doc1, active compounds read low 0.949 | locus YGL248W, strain PDE1, active compounds read low 1.01 | locus YGL253W, strain hxk2, active compounds read low 1 | locus YGR078C, strain PAC10, active compounds read low 1.02 | locus YGR135W, strain pre9, active compounds read low 1 | locus YGR252W, strain gcn5, active compounds read low 0.993 | locus YHR013C, strain ard1, active compounds read low 1.02 | locus YHR027C, strain rpn1, active compounds read low 0.986 | locus YHR030C, strain SLT2, active compounds read low 1.01 and 0.939 | locus YHR079C, strain IRE1 (second series), active compounds read low 1 | locus YHR079C, strain IRE1, active compounds read low 0.946 | locus YHR094C, strain hxt1, active compounds read low 0.993 | locus YHR129C, strain ARP1, active compounds read low 1 | locus YHR142W, strain chs7, active compounds read low 0.993 | locus YHR200W, strain rpn10, active compounds read low 1 | locus YIL066C, strain RNR3, active compounds read low 1.01 | locus YIL073C, strain SPO22, active compounds read low 1.02 | locus YIL125W, strain kgd1, active compounds read low 0.998 | locus YIR030C, strain dcg1, active compounds read low 0.994 | locus YJL092W, strain hpr5, active compounds read low 0.978 | locus YJL095W, strain BCK1 (second series), active compounds read low 0.985 | locus YJL095W, strain BCK1, active compounds read low 0.986 and 0.943 | locus YJL115W, strain asf1, active compounds read low 0.965 | locus YJL129C, strain trk1, active compounds read low 0.973 | locus YJL134W, strain LCB3, active compounds read low 1 | locus YJL154C, strain vps35, active compounds read low 0.992 | locus YJL164C, strain tpk1, active compounds read low 0.985 | locus YJL166W, strain qcr8, active compounds read low 0.978 | locus YJL168C, strain set2, active compounds read low 0.997 | locus YJL187C, strain SWE1 (second series), active compounds read low 1.01 | locus YJL187C, strain SWE1, active compounds read low 0.97 | locus YJR043C, strain POL32, active compounds read low 1 | locus YJR066W, strain TOR1, active compounds read low 0.943
